This passage reports outcome and AC50 results from PubChem BioAssay (EPA / NIEHS).

Assay [1] has as its target Peroxisome proliferator-activated receptor gamma (Homo sapiens) (UniProt P37231). Description: OT_PPARg_PPARgSRC1_0480: Odyssey Thera (OT) 8-hour Protein-Complementation Assay for Peroxisome Proliferator-activated Receptor Gamma / SRC-1 Co-activator (AID 2283387).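 Also: nuclear to cytoplasmic split Venus YFP fluorescence ratio reporting PPARg SRC-1 interaction.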 In short, it runs like this:
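Read-out: 488 nm N/C fluorescence ratio from complemented Venus YFP fragments, ≥350 cells per image, gain-of-signal fitted against DMSO baseline. Fusions of PPARg/SRC-1 with IFP1/IFP2 expressed transiently in HEK293T; compounds applied 8 h.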

Assay [2] concerns the target rat Peripheral-type Benzodiazepine Receptor (PBR), Tspo (gene 24230) (UniProt P16257). Nature of the assay: NVS_MP_rPBR: NovaScreen (NVS) Membrane Protein Assay for rat Peripheral-type Benzodiazepine Receptor (PBR) (AID 2283335). In short, it runs like this: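 Rat kidney membranes; radioligand binding with displacement, filter-based scintillation counting, 1 h incubation. Primary screen in duplicate at 25 uM, actives followed in concentration series; loss of binding vs DMSO.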

Assay [3] in a line: CCTE_Padilla_ZF_Score.General: CCTE's 144 Hour Post-fertilization zebrafish Assay Score for General Malformation, Padilla Lab (AID 2284411; active = hit-call score of the fitted dose curve at least 0.9, where 1 is the maximum; inactive = score below 0.9). In short, it runs like this: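 Wild-type zebrafish embryos were plated singly at 6-8 hpf in 10% Hanks' and exposed in sealed wells at 26C until rinsed on 5 dpf. At 6 dpf two blinded assessors scored mortality, hatching and malformations by stereomicroscopy; gain-of-signal versus DMSO.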

Assay [4] addresses Peroxisome proliferator-activated receptor gamma (Homo sapiens) (UniProt P37231). Nature of the assay: NVS_NR_hPPARg: NovaScreen (NVS) Nuclear Receptor Binding Assay for human Peroxisome Proliferator-activated Receptor gamma (PPARg) (AID 2283370). The method in brief: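 Fluorescence polarization readout of ligand binding to extracted human PPARg, measured at 2 h. Duplicate single-point screen at 25 uM, then concentration-series retesting; activity defined as signal loss versus DMSO.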

Assay [5] deals with human Ephrin type-A Receptor 1 (EphA1), EPHA1 (gene 2041) (UniProt P21709). Description: NVS_ENZ_hEphA1: NovaScreen (NVS) Enzymatic Assay for human Ephrin type-A Receptor 1 (EphA1) (AID 2283158).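 Also: activity is signal loss versus DMSO meaning EphA1 kinase inhibition.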 The method in brief:
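Fluorescent substrate conversion, resolved by mobility-shift separation, measured 1 hour post-dosing using recombinant enzyme; signal loss relative to DMSO baseline. Single-concentration duplicates at 25 uM preceded singleton concentration series topping at 50 uM.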

Assay [6] has as its target Androgen receptor (Homo sapiens) (UniProt P10275). Nature of the assay: ATG_AR_TRANS: Attagene TRANS-FACTORIAL HepG2 Assay for human Androgen Receptor (AR) (AID 2282973). The note with it: HepG2 Attagene TRANS-FACTORIAL AR reporter transcription. The method in brief: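 Transcriptional activity of an exogenous AR–Gal4 fusion read as GAL4-UAS reporter transcript levels in transfected human HepG2 cells after 24 h dosing. Detection via RT-PCR, 6-FAM labelling, HpaI digest and capillary electrophoresis; increase over DMSO baseline.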

Assay [7] deals with Bile acid receptor (Homo sapiens) (UniProt Q96RI1). Description: OT_FXR_FXRSRC1_0480: Odyssey Thera (OT) 8-hour HEK293T Protein-Complementation Assay for Farnesoid X receptor/SRC-1 Co-activator (AID 2283383). In short, it runs like this:
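HEK293T protein-fragment complementation assay: FXR and SRC-1 coactivator are fused to reporter fragments, and their interaction restores a fluorescent reporter. Readout was taken 8 h after dosing, with gain of signal fit relative to DMSO.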

The target of assay [8] is Nucleoli Translocation, AR (gene 367) (UniProt P10275). Description: UPITT_HCI_U2OS_AR_TIF2_Nucleoli_Agonist: University of Pittsburgh U2OS Androgen Receptor-Transcriptional Intermediary Factor 2 (AR-TIF2) Agonism High Content Imaging Assay for Nucleoli Translocation (AID 2283998). The method in brief:
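Nucleolar translocation of AR-RFP, with TIF2-GFP coexpressed in human osteosarcoma U2OS, imaged by high-content fluorescence. Compounds tested singly at 20 uM final, confirmed in triplicate, then titrated 0.195–50 uM final; gain-of-signal relative to DMSO.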

In assay [9] the target is Ratio of Nucleoli Translocation and Cytoplasm, AR (gene 367) (UniProt P10275). Description: UPITT_HCI_U2OS_AR_TIF2_Nucleoli_Cytoplasm_Ratio_Antagonist: University of Pittsburgh U2OS Androgen Receptor-Transcriptional Intermediary Factor 2 (AR-TIF2) Antagonism High Content Imaging Assay for Ratio of Nucleoli Translocation and Cytoplasm (AID 2283999).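 Also: antagonists lower the DHT-driven ratio of nucleolar to cytoplasmic red signal.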 The method in brief:
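U2OS cells co-expressing RFP-tagged human AR and GFP-tagged TIF2, antagonist mode with DHT as baseline. Nucleolar-to-cytoplasmic red fluorescence ratio imaged by high-content microscopy; final compound 20 uM (0.2% DMSO) primary, 0.195–50 uM (0.5% DMSO) concentration-response.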

For assay [10] the target is unchanged. Description: UPITT_HCI_U2OS_AR_TIF2_Nucleoli_Cytoplasm_Ratio_Agonist: University of Pittsburgh U2OS Androgen Receptor-Transcriptional Intermediary Factor 2 (AR-TIF2) Agonism High Content Imaging Assay for Ratio of Nucleoli Translocation and Cytoplasm (AID 2284000).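 Also: hits raise the red nucleolar to cytoplasm ratio above vehicle.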 In short, it runs like this: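 Read-out first: nucleolar-to-cytoplasm ratio of red (AR-RFP) signal, quantified by high-content imaging in U2OS cells co-expressing TIF2-GFP. Activity is scored as signal increase over DMSO. Single-point screening used 20 uM final (0.2% DMSO).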

A short description of assay [11]: CCTE_Deisenroth_AIME_384WELL_CTox_Active: Cytotoxicity Assessment (CTOX) in CCTE's 384-well Estrogen Receptor Transactivation Assay with AIME metabolic competence (metabolism positive), Deisenroth Lab (AID 2284037).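 Also: chemicals first conditioned 2 h by alginate-bound induced rat liver S9 before cells; activity means signal loss indicating cell death.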 The method in brief:
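Cytotoxicity in VM7Luc4E2 breast cells, 24 hour, measured as protease-substrate fluorescence loss, after 2-hour metabolic conditioning with induced rat hepatic S9 in alginate microspheres. Concentrations 0.002 - 200 uM, 10 points, bidirectional fitting.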

Assay [12] is described as follows: CEETOX_H295R_OHPREG: CeeTox H295R High-throughput Steroidogenesis Assay for OH-Pregnenolone (OHPREG) (AID 2283434; active = hit-call score of the fitted dose curve at least 0.9, where 1 is the maximum; inactive = score below 0.9). The note with it: actives raise or lower the signal. The method in brief:
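Hormone levels in spent medium were measured by tandem mass spectrometry following liquid-liquid extraction. Cells (H295R) had been forskolin-stimulated (10 uM, 48 h) before a 48 h chemical exposure at 0.1% DMSO, with activity fitted in both directions against DMSO.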

The nature of assay [13]: CEETOX_H295R_OHPROG: CeeTox H295R High-throughput Steroidogenesis Assay for OH-Progesterone (OHPROG) (AID 2283435; active = hit-call score of the fitted dose curve at least 0.9, where 1 is the maximum; inactive = score below 0.9;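 as to AC50: human adrenal H295R cells primed 48 h with 10 µM forskolin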). The note with it: actives raise or lower the signal. The method in brief: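 H295R adrenal cells prestimulated 48 h with 10 uM forskolin, then exposed 48 h to chemical (0.1% DMSO final). 17alpha-hydroxyprogesterone in medium quantified by HPLC-MS/MS; bidirectional fit versus DMSO, with MTT viability measured in the same wells.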

Assay [14] can be described thus: CEETOX_H295R_PROG: CeeTox H295R High-throughput Steroidogenesis Assay for Progesterone (PROG) (AID 2283442; active = hit-call score of the fitted dose curve at least 0.9, where 1 is the maximum; inactive = score below 0.9;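 as to AC50: human H295R adrenal cells primed with 10 µM forskolin before dosing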). The conditions noted are these: actives raise or lower the signal. The method in brief:
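Progesterone secreted by human H295R cells was measured by LC-MS/MS following 48 h chemical exposure at 0.1% DMSO, preceded by 48 h forskolin (10 uM) stimulation. Same-well MTT viability; cytotoxic concentrations diluted 10- or 100-fold and retested.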

Assay [15] deals with Sodium/Iodide Symporter (NIS), SLC5A5 (gene 6528). Description: CPHEA_Stoker_NIS_Inhibition_RAIU: CPHEA's Radioactive Iodide Uptake (RAIU) Assay for Sodium/Iodide Symporter (NIS) Inhibition, Stoker and Laws Labs (AID 2283841). In short, it runs like this:
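HEK293T cells stably expressing human NIS (hNIS-HEK293T-EPA) were exposed to test chemicals at 0.001–100uM (0.5% final DMSO) with 125I at a final 329pM in HBSS/10mM HEPES pH 7.4. After 2 hours at room temperature and ice-cold washes, intracellular 125I was counted as CPM and normalized to DMSO wells.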

Assay [16] in a line: CPHEA_Stoker_NIS_Cytotoxicity: Cytotoxicity Assessment for CPHEA's Radioactive Iodide Uptake (RAIU) Assay for Sodium/Iodide Symporter (NIS) Inhibition, Stoker and Laws Labs (AID 2283897). In short, it runs like this:
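hNIS-HEK293T-EPA human kidney cells were exposed for 2 hours at room temperature to test chemicals (0.001–100uM, 0.5% final DMSO) in HEPES-buffered HBSS, pH 7.4. Viability was read as ATP content by luciferase bioluminescence, loss of signal versus DMSO.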

Assay [17] can be described thus: CEETOX_H295R_11DCORT: CeeTox H295R High-throughput Steroidogenesis Assay for 11-Deoxycortisol (11DCORT) (AID 2283432; active = hit-call score of the fitted dose curve at least 0.9, where 1 is the maximum; inactive = score below 0.9). The conditions noted are these: actives raise or lower the signal. The method in brief: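 H295R cells; 10 uM forskolin prestim 48 h; compound in 0.1% DMSO 48 h; media extracted with MTBE; 11-deoxycortisol by LC-MS/MS, 7-point standard curve; gain/loss vs DMSO baseline; viability by MTT in same wells.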

A short description of assay [18]: CEETOX_H295R_CORTIC: CeeTox H295R High-throughput Steroidogenesis Assay for Corticosterone (CORTIC) (AID 2283437; active = hit-call score of the fitted dose curve at least 0.9, where 1 is the maximum; inactive = score below 0.9;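 also: corticosterone secreted into medium quantified by mass spectrometry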). The conditions noted are these: actives raise or lower the signal. The method in brief:
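Corticosterone secreted into medium is measured by reverse-phase HPLC with tandem MS following liquid-liquid extraction. Cells are forskolin-stimulated (10 uM, 48 h) before 48 h test exposure; activity fitted in both directions against DMSO.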

The nature of assay [19]: CEETOX_H295R_CORTISOL: CeeTox H295R High-throughput Steroidogenesis Assay for Cortisol (AID 2283438; active = hit-call score of the fitted dose curve at least 0.9, where 1 is the maximum; inactive = score below 0.9;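 also: cortisol secreted into medium quantified by LC-MS/MS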). The conditions noted are these: actives raise or lower the signal. In short, it runs like this: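 Forskolin-primed H295R cells (10 uM, 48 h) treated 48 h with test chemical in 0.1% DMSO. Cortisol in medium quantified by MTBE extraction and HPLC-MS/MS; bidirectional fit vs DMSO, MTT viability in same wells.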

Assay [20] is described as follows: CEETOX_H295R_DOC: CeeTox H295R High-throughput Steroidogenesis Assay for DOC (AID 2283439; active = hit-call score of the fitted dose curve at least 0.9, where 1 is the maximum; inactive = score below 0.9). The conditions noted are these: actives raise or lower the signal. The method in brief: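 H295R cells prestimulated 48 h with 10 uM forskolin, then exposed 48 h to test chemical (0.1% DMSO final). Medium 11-deoxycorticosterone measured by HPLC-MS/MS after MTBE extraction; bidirectional fit vs DMSO, viability checked by MTT in same wells.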

Records with an inconclusive call do not appear. Active and inactive are the calls of the source. The calls were made as follows, unless noted: active = hit-call score of the fitted dose curve at least 0.9, where 1 is the maximum; inconclusive = response in the unintended direction; inactive = score below 0.9.

One may read the AC50 as the concentration giving half of the maximal activity seen.

rat Peripheral-type Benzodiazepine Receptor (PBR), Tspo (gene 24230), sequence (P16257 whole entry, looked up): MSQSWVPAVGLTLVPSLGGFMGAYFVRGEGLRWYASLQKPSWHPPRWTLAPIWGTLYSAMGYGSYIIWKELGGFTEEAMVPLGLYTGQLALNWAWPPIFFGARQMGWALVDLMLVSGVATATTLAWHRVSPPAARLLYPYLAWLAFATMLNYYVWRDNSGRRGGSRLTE
Bile acid receptor (Homo sapiens), sequence (Q96RI1 whole entry, looked up, the tested form may be a part): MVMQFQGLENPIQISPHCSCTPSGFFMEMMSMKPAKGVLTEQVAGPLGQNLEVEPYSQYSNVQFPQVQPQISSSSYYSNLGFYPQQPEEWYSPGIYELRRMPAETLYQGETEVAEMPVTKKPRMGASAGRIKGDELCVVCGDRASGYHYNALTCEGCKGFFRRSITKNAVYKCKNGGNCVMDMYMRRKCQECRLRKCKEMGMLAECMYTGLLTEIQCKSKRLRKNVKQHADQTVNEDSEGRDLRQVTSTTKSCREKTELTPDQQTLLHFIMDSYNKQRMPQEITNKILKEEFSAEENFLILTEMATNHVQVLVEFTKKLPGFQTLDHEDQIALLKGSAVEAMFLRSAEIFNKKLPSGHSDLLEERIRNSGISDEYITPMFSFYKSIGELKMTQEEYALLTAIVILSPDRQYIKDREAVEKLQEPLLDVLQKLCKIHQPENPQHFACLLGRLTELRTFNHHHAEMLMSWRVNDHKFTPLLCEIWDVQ
Peroxisome proliferator-activated receptor gamma (Homo sapiens), sequence (P37231 whole entry, looked up, the tested form may be a part): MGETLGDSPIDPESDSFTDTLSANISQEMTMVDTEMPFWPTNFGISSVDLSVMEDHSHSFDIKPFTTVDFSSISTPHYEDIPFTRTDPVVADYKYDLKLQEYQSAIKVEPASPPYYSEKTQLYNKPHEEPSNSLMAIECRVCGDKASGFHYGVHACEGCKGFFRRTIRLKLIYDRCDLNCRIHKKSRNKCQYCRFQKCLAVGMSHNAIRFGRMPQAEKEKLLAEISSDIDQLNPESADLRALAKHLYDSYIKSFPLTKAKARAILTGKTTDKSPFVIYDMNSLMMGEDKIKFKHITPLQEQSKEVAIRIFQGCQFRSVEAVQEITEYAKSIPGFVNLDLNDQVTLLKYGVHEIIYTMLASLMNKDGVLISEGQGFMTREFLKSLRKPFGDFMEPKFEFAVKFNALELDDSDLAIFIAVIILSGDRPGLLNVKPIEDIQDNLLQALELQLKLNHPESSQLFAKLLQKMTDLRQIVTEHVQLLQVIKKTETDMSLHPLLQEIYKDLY
human Ephrin type-A Receptor 1 (EphA1), EPHA1 (gene 2041), sequence (P21709 whole entry, looked up): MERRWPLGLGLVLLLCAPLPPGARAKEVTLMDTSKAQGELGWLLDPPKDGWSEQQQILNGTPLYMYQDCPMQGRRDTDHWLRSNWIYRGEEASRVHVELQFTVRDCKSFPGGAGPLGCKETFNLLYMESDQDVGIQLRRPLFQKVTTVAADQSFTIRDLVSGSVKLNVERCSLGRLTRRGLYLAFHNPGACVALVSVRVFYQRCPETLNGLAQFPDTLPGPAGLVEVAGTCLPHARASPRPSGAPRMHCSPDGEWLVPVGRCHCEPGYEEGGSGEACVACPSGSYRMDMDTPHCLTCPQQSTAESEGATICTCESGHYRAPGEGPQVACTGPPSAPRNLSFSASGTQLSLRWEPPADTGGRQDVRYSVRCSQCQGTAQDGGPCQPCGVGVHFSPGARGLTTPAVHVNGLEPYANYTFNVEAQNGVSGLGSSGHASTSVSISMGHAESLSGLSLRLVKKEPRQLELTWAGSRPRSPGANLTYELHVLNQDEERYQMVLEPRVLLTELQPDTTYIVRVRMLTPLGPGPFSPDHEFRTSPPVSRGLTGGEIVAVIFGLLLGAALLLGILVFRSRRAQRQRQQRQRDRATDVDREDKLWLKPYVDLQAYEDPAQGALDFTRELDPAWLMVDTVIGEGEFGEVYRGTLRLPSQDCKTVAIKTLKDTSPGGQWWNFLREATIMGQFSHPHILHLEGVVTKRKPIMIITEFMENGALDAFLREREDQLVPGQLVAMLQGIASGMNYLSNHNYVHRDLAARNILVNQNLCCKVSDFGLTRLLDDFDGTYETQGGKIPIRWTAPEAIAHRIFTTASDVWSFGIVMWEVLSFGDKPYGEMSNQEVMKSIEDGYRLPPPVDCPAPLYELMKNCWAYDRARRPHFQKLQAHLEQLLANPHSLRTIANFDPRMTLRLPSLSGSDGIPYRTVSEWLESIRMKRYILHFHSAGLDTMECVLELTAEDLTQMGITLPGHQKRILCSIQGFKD
Androgen receptor (Homo sapiens), sequence (P10275 whole entry, looked up, the tested form may be a part): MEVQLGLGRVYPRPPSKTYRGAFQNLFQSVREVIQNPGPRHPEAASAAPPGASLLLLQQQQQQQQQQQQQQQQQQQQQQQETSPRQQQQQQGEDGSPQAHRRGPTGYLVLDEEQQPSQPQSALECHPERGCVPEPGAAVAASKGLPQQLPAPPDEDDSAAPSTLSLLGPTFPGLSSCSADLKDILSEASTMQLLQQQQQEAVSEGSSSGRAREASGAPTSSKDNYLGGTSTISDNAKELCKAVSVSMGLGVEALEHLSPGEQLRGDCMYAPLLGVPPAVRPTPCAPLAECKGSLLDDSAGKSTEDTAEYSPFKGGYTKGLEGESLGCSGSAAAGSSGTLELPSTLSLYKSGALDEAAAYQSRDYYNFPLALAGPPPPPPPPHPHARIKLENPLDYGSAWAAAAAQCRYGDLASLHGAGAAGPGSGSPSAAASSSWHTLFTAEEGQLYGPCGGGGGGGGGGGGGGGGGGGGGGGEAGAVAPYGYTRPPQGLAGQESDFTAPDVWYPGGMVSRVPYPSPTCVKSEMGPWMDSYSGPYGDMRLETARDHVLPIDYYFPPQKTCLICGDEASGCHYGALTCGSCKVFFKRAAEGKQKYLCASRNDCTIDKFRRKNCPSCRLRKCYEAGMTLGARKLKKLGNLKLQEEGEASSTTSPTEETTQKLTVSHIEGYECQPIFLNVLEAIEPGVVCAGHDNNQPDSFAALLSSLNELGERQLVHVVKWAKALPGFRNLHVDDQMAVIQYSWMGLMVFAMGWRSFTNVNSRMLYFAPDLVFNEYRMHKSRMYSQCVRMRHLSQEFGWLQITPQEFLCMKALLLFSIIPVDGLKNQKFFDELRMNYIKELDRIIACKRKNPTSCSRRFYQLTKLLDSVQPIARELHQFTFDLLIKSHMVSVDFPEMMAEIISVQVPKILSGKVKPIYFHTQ
Ratio of Nucleoli Translocation and Cytoplasm, AR (gene 367), sequence (P10275 whole entry, looked up): as the sequence (P10275 whole entry, looked up, the tested form may be a part) above
Nucleoli Translocation, AR (gene 367), sequence (P10275 whole entry, looked up): as the sequence (P10275 whole entry, looked up, the tested form may be a part) above

As for `[CH3][Sn]([CH3])([Cl])[Cl]`, the compound was classed as inactive in assay [1].

On to `CCCOC(=O)c1ccccc1C(=O)OCCC`, for which the compound was classed as inactive in assay [2] and in [3].

Take `CC(C)[C@@H](C(=O)O[C@@H](C#N)c1cccc(Oc2ccccc2)c1)c1ccc(Cl)cc1`: the result in assay [4] was inactive.

Turning to `O=C(O)CCl`, the outcome in assay [4] was inactive.

For the compound `O=P1(NCCCl)OCCCN1CCCl` (configuration not stated), the call in [5] was inactive.

In the case of `Cc1ccc(C)c2ccccc12`, the result in assay [6], in assay [7], in [8], in assay [9], in assay [10] and in assay [11] was inactive.

Regarding `CCOP(=O)(OCC)Oc1ccc([N+](=O)[O-])cc1`, the result in assay [2], in assay [7], in assay [12], in [13] and in assay [14] was inactive.

`O=C1Nc2ccc(Cl)cc2C(c2ccccc2)=NC1O` (configuration not stated): the call in assay [7], in assay [15] and in assay [16] was inactive.

Regarding `CC(=O)c1cc2c(cc1C)C(C)(C)C(C)CC2(C)C` (configuration not stated), the compound was classed as inactive in assay [12], in assay [13], in assay [15] and in [16].

Take `CC(C)(C)C(=O)CCl`: the call in assay [5] was inactive.

As for `c1ccc(Nc2ccc3ccccc3c2)cc1`, the figures for the concentration at half-maximal activity (AC50) in assay [2] and in assay [13] were 25 µM (active) and 5.24 µM (active), respectively. The call in [17], in [12], in assay [18], in [19], in [20] and in assay [14] was inactive. In addition, in assay [3], the outcome was inactive.

For `O=C(NC(=O)c1c(F)cccc1F)Nc1ccc(Oc2ccc(C(F)(F)F)cc2Cl)cc1F`, the AC50 in assay [7] was 56.3 µM (active); in assay [12], 12.4 µM (active); in assay [13], 1.37 µM (active); in [14] it was 1.28 µM (active). In assay [11], the call was inactive.

On to `O=S(=O)(c1ccccc1)c1ccccc1`, for which the half-maximal activity concentration (AC50) in assay [2] was 8.45 µM (active). For the same compound, in assay [3], the outcome was inactive.

In the case of `COC(C)(C)CCC[C@H](C)C/C=C/C(C)=C/C(=O)OC(C)C`, the result in assay [6] was inactive.
